The whole screen tested about 2,400 compounds, of which about 40 (2%) were called active. Not shown: some 1% with an inconclusive outcome.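 Rule for the calls: active = inhibition at or above 60%; inconclusive = inhibition from 0% up to below 60%; inactive = no inhibition observed.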 Many of the other results were omitted from the sample, so actives are more common in it than they were.

A short description of the test: qHTS Assay for Small Molecule Inhibitors of Mitochondrial Division or Activators of Mitochondrial Fusion: Hit Validation in Malachite Green Assay.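 For inhibition: plate controls were DMSO wells with GTPase for no effect and protein-free buffer wells for full effect.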 The settings on record: purified GTPase, malachite green phosphate release, A650; active compounds read high. The source says: The budding yeast S. cerevisiae is a powerful system to study mitochondrial fusion. Unlike other organisms, yeast cells without functional mitochondrial DNA (mtDNA) can be propagated and studied as long as they maintain a mitochondrial compartment and are provided with a fermentable carbon source. When mitochondrial fusion is blocked in yeast, mitochondrial tubules rapidly fragment and division continues unopposed. Under conditions where fusion is compromised in mammalian cells, nearly identical changes in mitochondrial structure have been observed. Thus, these findings indicate that steady state mitochondrial structure in cells is a characteristic and specific indicator of fusion activity. Mounting evidence has pointed to a connection between mitochondrial dynamics and apoptosis in mammalian cells. These studies indicate that in mammalian cells mitochondrial dynamics are more integrated into cellular processes than in yeast cells and have evolved not only to distribute the organelle but also to aid in the regulation of cellular homeostasis. Mitochondrial fusion proteins attenuate apoptosis by inhibiting the release of cytochrome c from mitochondria, in part by controlling cristae structures. Thus, small molecules that inhibit mitochondrial fusion may promote apoptosis and potentially act as novel chemotherapeutics and stimulation of apoptosis has become an attractive target of anti-cancer therapies. To identify inhibitors of mitochondrial division, we exploit the growth phenotypes of mitochondrial fusion-defective mutants. The temperature sensitive fusion alleles, such as fzo1-1 and mgm1-5, cause mitochondrial membranes to fragment in cells under non-permissive conditions and cells lose mtDNA, and are unable to grow in the presence of non-fermentable carbon source glycerol. Inhibiting mitochondrial division rescues growth. The hits were tested by the assay provider in a malachite green assay. NIH Chemical Genomics Center [NCGC] NIH Molecular Libraries Probe Production Centers Network [MLPCN] MLPCN Grant: MH081279 Assay Submitter (PI): Jodi M. Nunnari
Malachite Green Reagent Malachite Green carbinol base- Aldrich 229105 Ammonium molybdate - Sigma A7302 For 100 mL Malachite Green reagent in 1N HCl 16 mL conc. HCL + 32 mL H20 = 48 mL 4N HCl 34 mg malachite green base into 40 mL 1N HCl (10 mL 4N HCl + 30 mL H20) 1 g ammonium molybdate in 15 mL 4N HCl Mix Solutions together. Bring up to […] with H2O. Filter using a 0.2 um tissue culture filter unit (has plastic bottle attached) store at 4 masculine C. (Avoid Glassware/Plastics washed in detergent. Mix solutions in 50 mL conical vials.) For 20 uL reaction volume 1.0 uL Test Drug or DMSO: Added first to each well […]: 25 mM Hepes/Pipes pH 7.0 (H/P) 2.0 uL: 50 mM MgCl2 (final 5mM) 2.32 uL: 1 M NaCl (with contributing protein salt, Final = 150mM) 13.4 uL per reaction. Can be mixed in larger volume (Mini Master Mix) 1.6 uL: Protein 7.5 uM or Protein Freezing Buffer. (Final = 0.6uM) After Protein Added to mini Master Mix, 15ul Total Master Mix added to each well with drug. 4 uL: 500 uM GTP (Final = 100uM), Dilute with 25 mM H/P, store on ice. 20 uL Total Volume Make Master Mix: (Calculate desired reactions and add a few for multi-channel pipetting volume). Multiply the number of desired reactions by 13.4 uL for total Mini Master volume. Multiply the number of desired reactions by 1.6 uL for total Protein volume. Mix, and keep on ice until added to wells. Add 15 uL of Master Mix to each reaction well, incubate with drug for 10 min. For Positive (No Drug) controls add 15 uL Master Mix to wells with only 1 uL DMSO. Make PFB (Protein Freezing Buffer) (no Protein) Master Mix. Multiply the number of desired reactions by 13.4 uL for total Mini Master volume. Multiply the number of desired reactions by 1.6 uL for total PFB volume. Mix, and keep on ice until added to wells Add 10 uL of PFBMaster Mix to each Phosphate Standards well, and 15 uL to each negative control well with DMSO. […]
In general terms: In qHTS, concentration-response curves come from the screen itself.
With `Cc1ccc2nnn(Cc3cccc(C(C)(C)C)c3O)c2c1`, the inhibition – broadly, the relative decrease from the control value, in per cent – was “inactive”.
For `CCNC(=O)C(=O)N/N=C/c1cc([N+](=O)[O-])ccc1O` the value was 78.8% (active); for `COc1ccc(C(=O)NC2(C(F)(F)F)NC(=O)N(CCCc3ccccc3)C2=O)c(OC)c1OC` (stereo not drawn), “inactive”; for `Fc1cccc(CNc2ncnc3ccc(-c4ccc5c(c4)OCO5)cc23)c1`, “inactive”.
For `COCCCNc1nc2ccccc2nc1NS(=O)(=O)c1cccc(Cl)c1` the value was “inactive”; for `COc1ccccc1C1CC(c2ccc(Br)cc2)=NN1C(=O)c1cccnc1` (stereo not drawn), “inactive”; for `O=C(COc1ccc(F)cc1Br)Nc1ccccc1N1CCOCC1`, “inactive”.
With `CCc1ccccc1N(CC(=O)NCCc1ccccc1)C(=O)CCC(=O)Nc1ccccn1`, the inhibition result is “inactive”.
As for `CCCc1cc(C(N)=O)c(NC(=O)c2ccoc2C)s1`, the inhibition was 101% (active).
For the compound `O=c1c2ccccc2sn1-c1cc(S(=O)(=O)N2CCOCC2)ccc1N1CCCC1`, the inhibition was 103% (active).
Then `CC(CCc1ccccc1)NC(=O)/C=C/c1ccc(F)cc1` (stereo not drawn), with “inactive”.
For `O=c1c2ccccc2nc(/C=C/c2cccnc2)n1Cc1ccccc1` the value was “inactive”; for `c1ccc(NCc2nc3ccccc3n2CCOc2ccccc2)cc1`, “inactive”.
For `CS/C(=N\S(=O)(=O)c1cccs1)Nc1ccc(Br)cc1F` the value was “inactive”; for `Cc1ccc2c(=O)cc(C(=O)NCc3ccccc3)oc2c1C`, “inactive”; for `Clc1ccc(C[n+]2csc3ccccc32)cc1`, 71.7% (active).
For the compound `CC(C)c1nc2sc3c(=O)[nH]c(=S)[nH]c3c2c2c1CCC2`, the inhibition is 104% (active).
Then `Cc1nc(NCc2ccccn2)c2c3c(sc2n1)CCCC3`, with “inactive”; and `CC(C)c1nnc(NC(=O)C2c3ccccc3Oc3ccccc32)s1`, with 93.8% (active).
`O=C(NCC1(c2ccccc2)CCCC1)c1ccccc1Br`: the inhibition result was “inactive”.
`c1ccc(C(c2ccccc2)N2CCN(Cc3nnnn3C3CCCC3)CC2)cc1`: the inhibition entry is “inactive”.
Then `Cc1cccc(C(=O)N(Cc2nc3ccccc3c(=O)[nH]2)C2CCCCC2)c1`, with “inactive”; and `O=C(Nc1nnc(-c2ccco2)o1)c1ccc2ccccc2c1`, with 60.5% (active).
As to `CCCCN(CC)c1nc(-c2ccncc2)nc2ccccc12`, the inhibition result was “inactive”.
On to `CCOC(=O)Nc1sc2c(c1C#N)CCC(C)C2` (stereo not drawn), for which the inhibition entry is “inactive”.
Then `COc1cc(/C=C2\SC(N3CCCCC3)=NC2=O)cc(OC)c1OC`, with “inactive”.
For `O=c1oc2cc(O)c(Cl)cc2c2ccccc12` the value was “inactive”.
For `Nc1nc(Nc2cccc(Cl)c2)nc(NCc2ccco2)c1[N+](=O)[O-]` the value was “inactive”; for `CCCCc1cc(=O)oc2cc(OS(C)(=O)=O)ccc12`, “inactive”; for `COc1ccccc1/C=C/C(=O)c1ccc(NC(C)=O)cc1`, “inactive”.
Consider `Cc1c(Cl)cccc1Nc1nc(N)nc(CSc2nc3ccccc3s2)n1`, for which the inhibition entry is “inactive”.
Regarding `COc1cccc(COc2ccc3ccc(=O)oc3c2)c1`, the inhibition result was “inactive”.
Then `O=C(CCNC(=O)c1ccccc1Cl)Nc1ccc(Cl)c(C(F)(F)F)c1`, with “inactive”; and `Cc1sc(NC(=O)c2ccco2)nc1-c1ccccc1`, with “inactive”.
`O=C(/C=C/c1ccccc1Cl)c1ccccc(=O)c1O`: the inhibition was 77.4% (active).
Regarding `Cc1ccc2c(nc3s/c(=C\c4ccc(-c5ccccc5C(=O)O)o4)c(=O)n32)c1C`, the inhibition is 86.5% (active).
Then `CCOC(=O)c1sc(NC(=O)c2ccco2)c(C#N)c1C`, with “inactive”.
Take `CCN(Cc1ccccc1)C(=O)c1oc2ccc(S(=O)(=O)N3CCOCC3)cc2c1C`: the inhibition entry was “inactive”.
`O=C(c1cc(COc2cccc3cnccc23)on1)N1CCC(c2ccccc2Cl)C1` (stereo not drawn): the inhibition result is “inactive”.
For the compound `CCN(CC(=O)Nc1cc(S(=O)(=O)N2CCCCC2)ccc1Cl)Cc1ccccc1`, the inhibition result is “inactive”.
Regarding `CC(C)(C)c1ccc(/C=C/C(=O)Nc2ncccn2)cc1`, the inhibition entry is “inactive”.
`Cc1ccc(C(=O)CSc2nc(C(C)C)nc3ccccc23)cc1`: the inhibition result is “inactive”.
For `CCOC(=O)c1c(NC(=O)COC(=O)Cn2cnc3ccccc32)sc2c1CCC(C)C2` (stereo not drawn) the value was “inactive”.
Turning to `Clc1ccc(-c2nnc3sc(Cc4cccs4)nn23)cc1`, the inhibition entry was “inactive”.
For `O=[N+]([O-])c1ccc(O)c(P(=O)(c2ccccc2)c2ccccc2)c1` the value was “inactive”; for `COC(=O)c1sc2nc(C)nc(SCC(=O)C(C)(C)C)c2c1C`, “inactive”.
Then `COc1ccccc1NC(=O)N(Cc1ccccc1)c1ccccn1`, with “inactive”; and `CCCCCn1c(SCCC(C)C)nc2c1c(=O)[nH]c(=O)n2C`, with 96.1% (active).
For `N/C(=N\OC(=O)c1ccccc1Cl)c1ccc(Cl)cc1` the value was “inactive”; for `O=C(c1cn(Cc2ccccc2)nc1-c1ccc(Cl)cc1)N1CCN(c2ccccn2)CC1`, “inactive”; for `O=C(Nc1ccccc1O)c1c(O)c2c([nH]c1=O)CCCC2`, “inactive”.
Take `CC(=O)c1cccc(NC(=O)c2ccc(-c3ccccc3[N+](=O)[O-])o2)c1`: the inhibition entry was “inactive”.
For `Cc1c(Cl)c([N+](=O)[O-])nn1Cc1ccc(C(=O)Nc2ccc(Cl)cn2)o1` the value was “inactive”.

The record behind these values is PubChem BioAssay AID602289 (National Center for Advancing Translational Sciences (NCATS), 2012).
